The nature of test [1]: qHTS assay to identify small molecule agonists of the peroxisome proliferator-activated receptor delta (PPARd) signaling pathway - cell viability counter screen (AID 743211). Also: nearly all actives have a fitted effect of over 55% in size. Also: potency is read from the fitted curve at half-maximal effect. A digest of the protocol: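 PPARd-bla HEK293H cells (3000/well) were pre-incubated 5 h at 37 C, then exposed to compound for 17 h at 37 C. After 2 h with LiveBLAzer substrate, CellTiter-Glo was added to the same wells; luminescence read after 30 min at room temperature.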
For orientation: qHTS replaces the single test concentration by a dilution series.

Test [2] has as its target Peroxisome proliferator-activated receptor delta (Homo sapiens) (UniProt Q03181). Nature of the test: qHTS assay to identify small molecule agonists of the peroxisome proliferator-activated receptor delta (PPARd) signaling pathway (AID 743212; calls by dose curve). A digest of the protocol:
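Quantitative high-throughput agonist screen in a HEK293H beta-lactamase reporter line under UAS control. Compounds in DMSO, at 37 C. Fluorescence read after 2 h with FRET substrate at room temperature.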

The nature of test [3]: qHTS assay to identify small molecule antagonists of the peroxisome proliferator-activated receptor delta (PPARd) signaling pathway - cell viability counter screen (AID 743213). Also: nearly all actives have a fitted effect of over 50% in size. Also: potency is read from the fitted curve at half-maximal effect. The essentials: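 PPARd-bla HEK293H cells were treated with compounds plus agonist L165041 (300 nM final) for 17 h at 37 C. Viability was then read in the same wells by CellTiter-Glo luminescence after 30 min at room temperature.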

Test [4] addresses Peroxisome proliferator-activated receptor delta (Homo sapiens) (UniProt Q03181). Nature of the test: qHTS assay to identify small molecule antagonists of the peroxisome proliferator-activated receptor delta (PPARd) signaling pathway (AID 743215; active = well fitted inhibition curve with a large enough effect in the signal ratio in the repeat runs, not every such curve was filed as active; the % refers to the signal ratio;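 also: cells stimulated with agonist L165041 at 300 nM final during compound exposure; series mostly up to about 62 µM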). The essentials: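 Antagonist-mode beta-lactamase reporter screen: HEK293H cells with UAS-bla under PPARd control, stimulated by 300 nM L165041 (final) alongside test compound for 17 h at 37 C, then FRET fluorescence after 2 h substrate incubation.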

Test [5] deals with Bile acid receptor (Homo sapiens) (UniProt Q96RI1). The test is described as follows: qHTS assay to identify small molecule antagonists of the farnesoid-X-receptor (FXR) signaling pathway (AID 743217; active = well fitted inhibition curve with a large enough effect in the signal ratio in the repeat runs, not every such curve was filed as active; the % refers to the signal ratio; also: potency is read from the fitted curve at half-maximal effect). The essentials: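 Beta-lactamase reporter under UAS control in HEK 293T cells; compound exposure 16 h at 37 °C in the presence of chenodeoxycholic acid (50 uM final); signal from B/G FRET substrate after 2 h at room temperature.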
Chain of Bile acid receptor (Homo sapiens) (Q96RI1 whole entry, looked up): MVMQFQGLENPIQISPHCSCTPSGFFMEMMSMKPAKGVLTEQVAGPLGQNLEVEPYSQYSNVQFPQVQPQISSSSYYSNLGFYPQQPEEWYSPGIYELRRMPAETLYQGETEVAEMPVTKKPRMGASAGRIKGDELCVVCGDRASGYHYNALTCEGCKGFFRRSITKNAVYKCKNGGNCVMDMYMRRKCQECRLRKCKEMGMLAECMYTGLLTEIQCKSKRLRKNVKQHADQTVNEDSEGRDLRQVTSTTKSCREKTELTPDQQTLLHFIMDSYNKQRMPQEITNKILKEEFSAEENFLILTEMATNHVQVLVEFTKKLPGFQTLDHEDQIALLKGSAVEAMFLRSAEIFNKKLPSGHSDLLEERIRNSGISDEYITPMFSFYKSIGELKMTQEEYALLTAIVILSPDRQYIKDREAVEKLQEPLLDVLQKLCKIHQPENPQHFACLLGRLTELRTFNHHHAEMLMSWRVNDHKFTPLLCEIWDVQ

A short description of test [6]: qHTS assay to identify small molecule agonists of the farnesoid-X-receptor (FXR) signaling pathway - cell viability counter screen (AID 743218). Also: nearly all actives have a fitted effect of over 45% in size. The essentials: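 In GeneBLAzer FXR-UAS-bla HEK 293T cells, compounds act for 16 h at 37 C. Cell viability is then scored in the reporter wells by CellTiter-Glo, 30 min at RT, luminescence.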
Test [7] deals with Bile acid receptor (Homo sapiens) (UniProt Q96RI1). The test is described as follows: qHTS assay to identify small molecule agonists of the farnesoid-X-receptor (FXR) signaling pathway (AID 743220; active = well fitted activation curve with a large enough effect in the signal ratio in the repeat runs, not every such curve was filed as active; the % refers to the signal ratio). A digest of the protocol: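 Beta-lactamase reporter under UAS control in GeneBLAzer FXR HEK 293T cells (5000/well) measured with LiveBLAzer FRET substrate after 2 h at room temperature. Compound exposure lasted 16 h at 37C.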

Test [8] in a line: qHTS assay to identify small molecule antagonists of the farnesoid-X-receptor (FXR) signaling pathway - cell viability counter screen (AID 743221; active = well fitted cell-killing curve with a large enough effect in the repeat runs, not every such curve was filed as active; also: nearly all actives have a fitted effect of over 50% in size). A digest of the protocol:
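GeneBLAzer FXR-UAS-bla HEK 293T cells, compound plus chenodeoxycholic acid (50 uM final), 16 h at 37 C. CellTiter-Glo added to the same wells after the beta-lactamase read; luminescence read after 30 min at room temperature as viability.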

Test [9] has as its target Vitamin D3 receptor (Homo sapiens) (UniProt P11473). Nature of the test: qHTS assay to identify small molecule agonists of the vitamin D receptor (VDR) signaling pathway (AID 743222; calls by dose curve). The essentials:
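Agonist activity measured in VDR-bla reporter cells. Exposure 16 h, 37C, 5% CO2; detection by B/G FRET substrate, 2 h RT.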

Test [10] shares this target. Nature of the test: qHTS assay to identify small molecule antagonists of the vitamin D receptor (VDR) signaling pathway (AID 743223; active = well fitted inhibition curve with a large enough effect in the signal ratio in the repeat runs, not every such curve was filed as active; the % refers to the signal ratio). The essentials: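 VDR-bla cells were treated with compound plus 3 nM final 1alpha,25-dihydroxyvitamin D3 for 16 h at 37C. Beta-lactamase reporter read by B/G FRET substrate fluorescence after 2 h at room temperature. qHTS format.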

Records with an inconclusive call do not appear. The source holds several records for some structures; these can differ, active in one and inactive in another. Active and inactive are the calls of the source. Unless noted, calls follow the shape of the dose curve; as a rule, active = well fitted curve in the direction sought with a large enough effect in the repeat runs; inconclusive = weak or mixed curves; inactive = no such curve, though single readings can be large; an effect the other way counts as inactive or inconclusive.
% is scaled to controls: 0 for no effect and ±100 for the full control effect.

Chain of Vitamin D3 receptor (Homo sapiens) (P11473 whole entry, looked up): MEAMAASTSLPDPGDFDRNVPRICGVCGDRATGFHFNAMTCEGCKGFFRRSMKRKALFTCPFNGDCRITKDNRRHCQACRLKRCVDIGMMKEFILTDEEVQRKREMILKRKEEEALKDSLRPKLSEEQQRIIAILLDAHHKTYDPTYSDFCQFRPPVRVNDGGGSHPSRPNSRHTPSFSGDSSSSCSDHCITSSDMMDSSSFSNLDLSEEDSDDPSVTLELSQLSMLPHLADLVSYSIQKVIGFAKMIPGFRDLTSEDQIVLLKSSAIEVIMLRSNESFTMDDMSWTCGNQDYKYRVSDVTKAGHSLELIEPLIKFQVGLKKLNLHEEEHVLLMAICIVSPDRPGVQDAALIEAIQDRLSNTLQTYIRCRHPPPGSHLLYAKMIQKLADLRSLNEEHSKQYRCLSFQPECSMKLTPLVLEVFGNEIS
Chain of Peroxisome proliferator-activated receptor delta (Homo sapiens) (Q03181 whole entry, looked up): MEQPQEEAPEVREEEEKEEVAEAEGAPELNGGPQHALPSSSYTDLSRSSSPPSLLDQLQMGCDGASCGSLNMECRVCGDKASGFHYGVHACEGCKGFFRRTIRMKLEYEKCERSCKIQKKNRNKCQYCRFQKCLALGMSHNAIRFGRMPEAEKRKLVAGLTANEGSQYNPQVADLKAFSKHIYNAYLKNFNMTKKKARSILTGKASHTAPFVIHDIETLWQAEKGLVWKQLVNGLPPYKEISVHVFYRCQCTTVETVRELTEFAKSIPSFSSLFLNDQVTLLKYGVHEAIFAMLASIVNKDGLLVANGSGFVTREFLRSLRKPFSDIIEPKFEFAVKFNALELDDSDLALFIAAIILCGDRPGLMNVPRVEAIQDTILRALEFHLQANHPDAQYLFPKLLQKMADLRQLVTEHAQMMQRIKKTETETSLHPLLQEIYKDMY

On to `O=C(O)c1snc(Cl)c1Cl`, for which the Potency result in [1], in [2], in test [3], in [4], in test [5] and in test [6] was “inactive” each time. For the same molecule, the Potency result in test [7] and in [8] was “inactive” throughout. Besides, the molecule was called inactive in test [9] and in test [10].

As for `CC(=O)Oc1ccc2c(c1)CC[C@@H]1[C@@H]2CC[C@]2(C)[C@@H](O)CC[C@@H]12`, the Potency entry in test [1], in test [2], in test [3], in test [4], in [6] and in [7] was “inactive” throughout. Further, the Potency entry in test [8] is “inactive”. For the same molecule, in [5], the Potency was 29.8 µM (active). In [10], the result was inactive.

For `NC(=O)N(O)[C@@H]1COc2cc(OCc3ccccc3)ccc21`, the Potency entry in [1], in test [2], in test [3], in test [4], in test [5] and in test [6] was “inactive” in each case. The Potency result in test [7] and in test [8] was “inactive” in each case. Further, in test [10], the call was inactive.

Regarding `CC(C)CCCC(=O)O`, the Potency result in test [1], in test [2], in test [3], in [4], in [5] and in test [6] was “inactive” throughout. The Potency entry in [7] and in test [8] was “inactive” throughout. Besides, the result in [9] was inactive.

`Cc1oncc1C(=O)Nc1ccc(C(F)(F)F)cc1`: the Potency in test [1] was 54.9 µM (active) and inactive; in [3], 49 µM (active). In addition, the Potency entry in test [2], in test [4], in test [5], in test [6], in [7] and in test [8] was “inactive” each time.

Consider `O=C(CS)OCCOC(=O)CS`, for which the Potency entry in test [1], in test [2], in test [3], in [4], in test [5] and in [6] was “inactive” in each case. Further, the Potency result in test [7] and in test [8] was “inactive” each time. Also, the molecule was called inactive in test [9] and in test [10].

For `CCCCCCOC(=O)C(C)C`, the Potency result in test [1], in test [2], in [3], in test [4], in test [5] and in test [6] was “inactive” each time. For the same molecule, the Potency result in [7] and in [8] was “inactive” throughout. Further, the outcome in test [9] and in [10] was inactive.

With `CC(C)(C)C(=O)O`, the Potency entry in test [1], in test [2], in test [3], in test [4], in [5] and in test [6] was “inactive” in each case. Also, the Potency result in test [7] and in test [8] was “inactive” throughout. The molecule was called inactive in test [9] and in test [10].

`Cc1ccc(S(=O)(=O)NC2CCCCC2)cc1`: the Potency result in [1], in test [2], in test [3], in [4], in test [5] and in [6] was “inactive” throughout. In addition, the Potency entry in test [7] and in [8] was “inactive” in each case.

On to `CC(=O)Nc1ccc(N)cc1`, for which the Potency entry in [1], in test [2], in [3], in [4], in test [5] and in [6] was “inactive” throughout. The Potency result in test [7] and in test [8] was “inactive” each time. For the same molecule, the molecule was called inactive in test [9].

Turning to `CCN(CC)CCNC(=O)c1ccc(NC(C)=O)cc1`, the Potency result in test [1], in [2], in test [3], in [4], in test [5] and in test [6] was “inactive” throughout. Besides, the Potency entry in test [7] and in test [8] was “inactive” throughout. The result in [9] was inactive.

Consider `CC1=CC(=O)CC(C)(C)C1(O)/C=C/C(C)=C\C(=O)O` (stereo not drawn), for which the Potency entry in [1], in test [2], in test [3], in [4], in [5] and in test [6] was “inactive” each time. Moreover, the Potency result in test [7] and in test [8] was “inactive” in each case. In addition, the result in [9] and in [10] was inactive.

In the case of `Cc1ccccc1N1C(=O)c2cc(S(N)(=O)=O)c(Cl)cc2NC1C` (stereo not drawn), the Potency entry in test [1], in test [2], in test [3], in test [4], in test [5] and in test [6] was “inactive” each time. The Potency entry in [7] and in test [8] was “inactive” throughout. For the same molecule, the call in test [9] was inactive.

Take `Oc1cc(O)c(Cl)cc1Cl`: the Potency result in test [1], in test [2], in test [3], in test [4], in test [5] and in test [6] was “inactive” each time. Moreover, the Potency result in test [7] and in test [8] was “inactive” in each case. Also, the call in test [9] and in [10] was inactive.

Turning to `CO/N=C1\CN(c2nc3c(cc2F)c(=O)c(C(=O)O)cn3C2CC2)CC1CN` (stereo not drawn), the Potency result in [1], in test [2], in test [3], in test [4], in [5] and in test [6] was “inactive” in each case. In addition, the Potency entry in [7] and in test [8] was “inactive” in each case.

For the molecule `C=CCOC(=O)/C=C\C(=O)OCC=C`, the Potency entry in test [1], in test [2], in test [3], in test [4], in test [5] and in test [6] was “inactive” in each case. Besides, the Potency result in test [7] and in [8] was “inactive” in each case. In addition, in test [9], the outcome was inactive.

Regarding `Nc1c(I)cc(I)c(C(=O)N(CCC(=O)O)c2ccccc2)c1I`, the Potency result in test [1], in test [2], in test [3], in [4], in [5] and in [6] was “inactive” throughout. Also, the Potency entry in test [7] and in test [8] was “inactive” each time. Besides, the molecule was classed as inactive in test [9] and in test [10].

For `C=CCCCCCCCCCCCCCCCC`, the activity change, negative = cytotoxicity in [1] was -1.2% [at 5.95 µM] (inactive); in [8], -0.119% [at 5.95 µM] (inactive). In addition, the figures for the activation in test [2], in test [7] and in test [9] were -3.43% [at 5.95 µM] (inactive), -1.74% [at 5.95 µM] (inactive) and -0.178% [at 6.01 µM] (inactive), respectively. Moreover, the viability change, negative = cytotoxic was 13.3% [at 6.26 µM] (inactive) in test [3] and 4.85% [at 5.95 µM] (inactive) in test [6]. Moreover, in [4], the ratio activity, negative = inhibition is -0.434% [at 6.26 µM] (inactive). The activity change, negative = inhibition was -5.71% [at 5.95 µM] (inactive) in [5] and 7.35% [at 6.95 µM] (inactive) in [10].

Regarding `O=C(O)c1ccc(CO)o1`, the Potency result in test [1], in [2], in test [3], in test [4], in test [5] and in [6] was “inactive” in each case. The Potency result in test [7] and in test [8] was “inactive” each time. Moreover, the molecule was called inactive in [9].

In the case of `CCC(=O)OC/C=C/c1ccccc1`, the Potency entry in test [1], in [2], in test [3], in test [4], in [5] and in test [6] was “inactive” throughout. Moreover, the Potency result in test [7] and in test [8] was “inactive” each time. Moreover, the outcome in test [9] and in [10] was inactive.

For `CCCCC(CC)CNCC(CC)CCCC` (stereo not drawn), the Potency entry in test [1], in [2], in [3], in [4], in test [5] and in [6] was “inactive” in each case. Moreover, the Potency result in [7] and in test [8] was “inactive” in each case. The molecule was called inactive in [9] and in [10].

As to `CCCCCCCCCCCC(=O)[O][Sn]([CH2]CCC)([CH2]CCC)[O]C(=O)CCCCCCCCCCC`, the Potency entry in test [1] and in test [2] was “inactive” throughout.

As to `CC#N`, the Potency entry in [1], in test [2], in test [3], in test [4], in test [5] and in test [6] was “inactive” in each case. For the same molecule, the Potency entry in [7] and in test [8] was “inactive” throughout.

Consider `CCCCCCCCSCCO`, for which the Potency entry in [1], in test [2], in [3], in test [4], in [5] and in test [6] was “inactive” throughout. In addition, the Potency result in test [7] and in [8] was “inactive” throughout.

As to `NCC1CCCC(CN)C1` (stereo not drawn), the Potency entry in [1], in test [2], in [3], in [4], in [5] and in test [6] was “inactive” each time. The Potency entry in test [7] and in test [8] was “inactive” in each case. For the same molecule, in [9], the outcome was inactive.

Values taken from PubChem BioAssay (Tox21).
